Compound activity: PubChem BioAssay, several laboratories
Sampled rows, rich in hits. Any-hit rate of the full collection: about 2.5%.
GAA850 FXN act: activators of GAA850 frataxin (FXN) promoter; 0.56% of 360,000 active; activation, % at 6 µM; HEK293 lucGAA850 FXN promoter luciferase reporter, 24 h; percent of 10 µM SAHA response;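 active = activation above the average of all compounds screened plus 3 SD, cutoff fixed separately per campaign, cut at about 7.5% in these data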
Env fusion inh: inhibitors of HIV Env-mediated cell fusion; inhibition, % at 12.3 µM; HeLa-JRFL Env/CEM21 cell fusion, luciferase; 1.1% of 360,000 active;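 active = mean replicate inhibition score of at least 50 and every replicate individually at or above 50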
PAX8 inh HTS: PAX8 transcriptional activity inhibition. RMG-I TPO-luciferase reporter, SteadyGlo, 24 h. inhibition, % at 12.6 µM. 1.2% of 360,000 active;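 active = mean replicate inhibition at least 60% with every replicate also reaching 60%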;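 also: luciferase light reporting Pax8 driven TPO promoter activity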
F508del corr: correctors of CFTR F508del function in bronchial epithelial cells; 0.36% of 350,000 active; CFBE cells, YFP halide quenching; stimulated with forskolin plus potentiator P3; % fluorescence drop versus neutral controls; activity (quench increase), % at 7.58 µM;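 active = mean added fluorescence quench of at least 8% versus neutral control, with both replicates also reaching 8%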;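 also: cells transiently co-express mutant CFTR-F508del with the halide-sensitive YFP; corrector assay measuring rescue of mutant channel to the surface after 24 h compound exposure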
EWS-Fli block: blocks EWS/Fli oncoprotein-driven transcription. 0.67% of 350,000 active. inhibition, % at 12.6 µM. A673 NR0B1-luciferase reporter, viability-normalised;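 active = mean inhibition of at least 50% after viability correction, with every replicate also passing that limit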;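 also: firefly luciferase signal divided by Alamar Blue viability fluorescence both relative to DMSO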
DNA binder FP: binds DNA displacing acridine orange; 2% of 640 active; shares compounds with EWS-Fli block; salmon sperm DNA acridine orange fluorescence polarization; AID 720586; AC35, µM (top dose mostly 68 µM);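 active = fitted curve reaches a 35% signal fall AC35 below twice the sample's top valid tested dose, actives reach about 48 µM in these data; inactive = the rest, including activity in the rising direction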;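 also: lower polarization ratio signals compound binding to DNA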
Each line names hits and unclear results; the compound was inactive in the other large screens (follow-up assays come after a bar, where shown); ! = not confirmed by another sample.

CCC(=O)Nc1ccc2c(c1)OC[C@@H](C)N(C(=O)C1CCC1)C[C@@H](C)[C@@H](OC)CN(C)C2=O	none (no result: GAA850 FXN act, Env fusion inh)
COc1ccc(S(=O)(=O)Nc2cccc3c2O[C@H](CN(C)Cc2ccc(C(=O)Nc4ccccc4N)cc2)[C@H](C)CN([C@@H](C)CO)C3=O)cc1	EWS-Fli block 57 (no result: GAA850 FXN act, Env fusion inh, PAX8 inh HTS) | DNA binder FP inactive
Cc1cc(C(=O)Nc2ccc3c(c2)C(=O)N(C)[C@@H]2CC[C@H](CC(=O)N[C@H](C)c4ccccc4)O[C@H]2CO3)no1	EWS-Fli block 58.1 (no result: GAA850 FXN act) | DNA binder FP inactive
O=C(O)c1ccc(N/N=C/c2ccc3nccnc3c2)cc1	Env fusion inh 74.9, PAX8 inh HTS 119.5, EWS-Fli block 84.4 | DNA binder FP inactive
Cc1ccccc1-c1ccc([C@H]2[C@@H](CO)N3CCCCN(C(=O)Nc4cccc(F)c4)C[C@@H]23)cc1	none (no result: GAA850 FXN act, Env fusion inh)
C[C@H]1CN([C@@H](C)CO)C(=O)c2cc(N(C)C)ccc2O[C@@H]1CN(C)Cc1ccc(C(=O)Nc2ccccc2N)cc1	EWS-Fli block 65 (no result: GAA850 FXN act) | DNA binder FP inactive
C[C@H](CO)N1C[C@H](C)[C@H](CN(C)Cc2ccc(C(F)(F)F)cc2)Oc2c(NS(=O)(=O)c3ccc(Cl)cc3)cccc2C1=O	EWS-Fli block 60 (no result: GAA850 FXN act, PAX8 inh HTS) | DNA binder FP inactive
CC(C)CC#Cc1ccc2c(c1)O[C@H](CN(C)C(=O)c1cccc(F)c1)[C@@H](C)CN([C@@H](C)CO)S2(=O)=O	none (no result: GAA850 FXN act, PAX8 inh HTS)
O=C(O)c1cccc(N/N=C/c2cccs2)c1	PAX8 inh HTS 99.6, EWS-Fli block 85.0 (no result: F508del corr) | DNA binder FP inactive
CCS(=O)(=O)N[C@@H]1C=C[C@H](CC(=O)NCc2ccccn2)O[C@@H]1CO	none (no result: GAA850 FXN act, Env fusion inh, EWS-Fli block)
O=C(CCCCl)Nc1nc(-c2ccc3c(c2)OCCO3)cs1	EWS-Fli block 57.1 | DNA binder FP inactive
C[C@H]1CN([C@@H](C)CO)C(=O)c2cc(NC(=O)C3CCCCC3)ccc2O[C@H]1CN(C)Cc1ccc(C(=O)Nc2ccccc2N)cc1	EWS-Fli block 52 (no result: GAA850 FXN act, PAX8 inh HTS) | DNA binder FP inactive
C[C@@H]1CN([C@H](C)CO)C(=O)CCCn2nncc2CO[C@H]1CN(C)Cc1ccc(Oc2ccccc2)cc1	PAX8 inh HTS 116!, EWS-Fli block 70! | DNA binder FP inactive
O=C(O)C[C@@H]1CC[C@H](NC(=O)CCN2CCCCC2)[C@@H](CO)O1	none (no result: GAA850 FXN act, Env fusion inh, EWS-Fli block)
Nc1ncn([C@@H]2O[C@H](CO)[C@@H](O)[C@H]2O)c(=O)n1	EWS-Fli block 62 | DNA binder FP inactive
CCOC(=O)c1ccc(NC(=O)Nc2ccc(OC)c(OC)c2)cc1	none (no result: F508del corr, EWS-Fli block)
CCOc1ccc(-c2cc(CCCC(=O)NCc3ccc(C)cc3)no2)cc1	EWS-Fli block 61.3 | DNA binder FP inactive
C[C@H](CO)N1C[C@H](C)[C@@H](CN(C)Cc2ccc(Oc3ccccc3)cc2)Oc2ccc(NS(=O)(=O)c3ccc(Cl)cc3)cc2CC1=O	PAX8 inh HTS 101, EWS-Fli block 57 (no result: GAA850 FXN act) | DNA binder FP inactive
CN(C[C@H]1N[C@@H](CO)[C@@H]1c1ccc(C2=CCCC2)cc1)C(=O)c1ccc(F)cc1	PAX8 inh HTS 108, EWS-Fli block 73 (no result: GAA850 FXN act, Env fusion inh) | DNA binder FP inactive
COc1ccc(C2c3cc4c(cc3OC(NNC(N)=O)C2C)OCO4)cc1 (centres undefined)	EWS-Fli block 50 (no result: PAX8 inh HTS) | DNA binder FP inactive
COc1ccccc1C1c2ccc3ccccc3c2Oc2ncn(CCN(C)C)c(=N)c21 (centres undefined)	none
c1csc(C(c2nnnn2C2CCCC2)N2CCOCC2)c1 (centres undefined)	none (no result: Env fusion inh, PAX8 inh HTS, F508del corr, EWS-Fli block)
Cc1ccsc1C(=O)OCC(=O)NCCC1=CCCCC1	EWS-Fli block 65 (no result: F508del corr) | DNA binder FP inactive
O=C(NCc1ccccn1)c1ccc(CNS(=O)(=O)c2cccc(Cl)c2)cc1	EWS-Fli block 58 (no result: F508del corr) | DNA binder FP inactive
CCCC#Cc1ccc([C@@H]2[C@@H](CO)N(S(=O)(=O)c3cccc(F)c3)[C@H]2C#N)cc1	none (no result: GAA850 FXN act)
CCc1ccc(S(=O)(=O)c2ccc(-n3nc(C)cc3N)cc2)cc1	EWS-Fli block 53 | DNA binder FP inactive
Nc1nc(N)c2cc(Sc3ccc4ccccc4c3)ccc2n1	PAX8 inh HTS 68, EWS-Fli block 69 | DNA binder FP inactive
C[C@H](CO)N1C[C@H](C)[C@@H](CN(C)Cc2ccc(C(=O)Nc3ccccc3N)cc2)Oc2c(NS(=O)(=O)c3cn(C)cn3)cccc2C1=O	none (no result: GAA850 FXN act, Env fusion inh)
COc1ccc(/C=N/Nc2ncnc3c2[nH]c2ccc(C)cc23)c(OC)c1OC	none
CC1(c2ccccc2)NC(=O)N(CC(=O)Nc2nc(-c3ccccn3)cs2)C1=O (centres undefined)	none (no result: PAX8 inh HTS)
C[C@@H]1CN([C@@H](C)CO)C(=O)Cc2cc(N(C)C)ccc2O[C@@H]1CN(C)Cc1ccccc1	F508del corr 10, EWS-Fli block 55 (no result: GAA850 FXN act) | DNA binder FP inactive
O=S(=O)(c1cccc(F)c1)N1CC[C@@H]2[C@H]1c1cc(-c3cccc(F)c3)ccc1N[C@@H]2CO	none (no result: GAA850 FXN act, Env fusion inh)
CNc1cc(-n2nc(C)cc2-c2ccccc2)ncn1	none (no result: F508del corr, EWS-Fli block)
COc1ccc2c3c([nH]c2c1)[C@@H](CO)N(S(=O)(=O)c1cn(C)cn1)CC31CCN(Cc2ccccc2F)CC1	none (no result: GAA850 FXN act, Env fusion inh, PAX8 inh HTS)
CCCc1cc(=O)oc2c3c(c4c(c12)OC(C)(C)C=C4)OC(C)C(C)C3O (centres undefined)	EWS-Fli block 72.9 (no result: Env fusion inh, PAX8 inh HTS) | DNA binder FP inactive
CO[C@@H]1CN(C)C(=O)c2ccc(NC(=O)C3CC3)cc2OC[C@@H](C)N(C(=O)C2CCCCC2)C[C@H]1C	none (no result: GAA850 FXN act, Env fusion inh, EWS-Fli block)
Nc1nc(=S)c2ncn([C@@H]3O[C@H](CO)[C@@H](O)[C@H]3O)c2[nH]1	PAX8 inh HTS 97, EWS-Fli block 53 | DNA binder FP inactive
CCc1nc2ccc(C(=O)NCCOc3ccc(OC)cc3)cn2c1N(CC)Cc1cccc(Br)c1	none
O=C(Nc1cccc(C(=O)Nc2cccc(Br)c2)c1)c1ccccc1	none
CCc1ccc(-n2cc(-c3ccc([N+](=O)[O-])cc3)[nH]c2=S)cc1	none (no result: F508del corr)
C[C@@H]1CN([C@@H](C)CO)C(=O)Cc2cc(NC(=O)Nc3ccc(C(F)(F)F)cc3)ccc2O[C@@H]1CN(C)Cc1ccc(C(=O)Nc2ccccc2N)cc1	EWS-Fli block 55 (no result: GAA850 FXN act, PAX8 inh HTS) | DNA binder FP inactive
O=C(O)c1ccc(N/N=C/c2c[nH]c3ccccc23)cc1	Env fusion inh 59, EWS-Fli block 69 | DNA binder FP inactive
COc1ccc2c3c(n(C)c2c1)[C@H](CO)N(C(=O)C1CCCC1)CC31CN(C(=O)CC2CC2)C1	none (no result: GAA850 FXN act, Env fusion inh, PAX8 inh HTS)
Cc1ccc(S(=O)(=O)N(C)C[C@@H]2Oc3ccc(NC(=O)CCCCCC(=O)Nc4ccccc4N)cc3CC(=O)N([C@@H](C)CO)C[C@@H]2C)cc1	EWS-Fli block 56 (no result: GAA850 FXN act) | DNA binder FP inactive
